WRN helicase inh-1: blocks human WRN helicase; Q14191; WRN helicase unwinding, fluorescent forked duplex, kinetic; Potency, µM (titrated, usually from 114 µM), inactives show at the highest dose activity change, negative = inhibition, usual class: inhibitors; hit rate 0.46% among 360,000; AID 651768; also: % is scaled to controls: 0 for no effect and ±100 for the full control effect; nearly all actives have a fitted effect of over 55% in size
Target sequence (Q14191 whole entry, looked up): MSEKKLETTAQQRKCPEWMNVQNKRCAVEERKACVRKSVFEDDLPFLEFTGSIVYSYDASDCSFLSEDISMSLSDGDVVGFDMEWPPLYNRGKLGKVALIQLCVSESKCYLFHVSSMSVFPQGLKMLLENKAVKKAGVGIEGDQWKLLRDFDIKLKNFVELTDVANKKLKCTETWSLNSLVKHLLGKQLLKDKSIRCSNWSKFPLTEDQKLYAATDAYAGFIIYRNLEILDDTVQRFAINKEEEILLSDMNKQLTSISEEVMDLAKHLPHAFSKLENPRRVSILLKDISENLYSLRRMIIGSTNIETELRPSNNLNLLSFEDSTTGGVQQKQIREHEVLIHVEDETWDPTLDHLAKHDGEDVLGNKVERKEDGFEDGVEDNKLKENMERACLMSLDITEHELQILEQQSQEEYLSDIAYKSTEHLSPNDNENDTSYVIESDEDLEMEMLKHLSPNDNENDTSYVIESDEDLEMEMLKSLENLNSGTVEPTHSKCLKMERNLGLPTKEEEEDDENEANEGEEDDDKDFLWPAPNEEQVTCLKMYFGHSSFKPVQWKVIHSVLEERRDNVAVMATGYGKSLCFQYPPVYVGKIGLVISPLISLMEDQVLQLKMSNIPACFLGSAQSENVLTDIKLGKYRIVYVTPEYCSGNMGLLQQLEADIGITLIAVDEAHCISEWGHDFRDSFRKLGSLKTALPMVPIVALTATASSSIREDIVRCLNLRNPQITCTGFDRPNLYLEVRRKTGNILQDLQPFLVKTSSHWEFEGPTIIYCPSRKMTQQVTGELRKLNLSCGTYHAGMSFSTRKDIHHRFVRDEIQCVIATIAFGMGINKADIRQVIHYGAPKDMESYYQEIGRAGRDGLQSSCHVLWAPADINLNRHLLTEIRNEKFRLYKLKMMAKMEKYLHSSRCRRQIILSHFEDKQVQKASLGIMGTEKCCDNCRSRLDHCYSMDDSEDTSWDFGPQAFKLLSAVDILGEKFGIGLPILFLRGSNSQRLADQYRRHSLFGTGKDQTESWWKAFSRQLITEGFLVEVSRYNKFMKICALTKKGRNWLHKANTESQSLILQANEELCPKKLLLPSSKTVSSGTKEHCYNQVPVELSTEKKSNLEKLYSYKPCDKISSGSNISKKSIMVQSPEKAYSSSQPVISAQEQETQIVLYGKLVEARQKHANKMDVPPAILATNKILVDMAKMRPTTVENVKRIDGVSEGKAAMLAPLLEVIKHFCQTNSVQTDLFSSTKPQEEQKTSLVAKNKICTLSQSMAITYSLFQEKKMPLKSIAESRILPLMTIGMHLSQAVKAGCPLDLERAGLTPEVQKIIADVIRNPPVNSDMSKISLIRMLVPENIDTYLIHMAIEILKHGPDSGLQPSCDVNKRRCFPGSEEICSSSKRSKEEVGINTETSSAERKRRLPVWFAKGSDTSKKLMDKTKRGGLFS
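Kinetic fluorescence helicase assay: unwinding of a quenched forked DNA duplex (100 nM final) with 2 mM ATP final raises red fluorescence (525/598 nm). Compounds sat 15 min at room temperature with 20 nM WRN beforehand.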
FEN1 inh-1: inhibitors of human flap endonuclease 1; P39748; Recombinant FEN1 flap cleavage, fluorescence, 15 min; Potency, µM (doses to about 114 µM), without a hit: at the highest dose activity change, negative = inhibition, most hits filed as inhibitors; hit rate 0.35% among 390,000; AID 588795; also: % is scaled to controls: 0 for no effect and ±100 for the full control effect; nearly all actives have a fitted effect of over 65% in size
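Reaction started by adding substrate (50 nM final) to 10 nM enzyme after 15 min room-temperature compound preincubation. Reads at 0 and 15 min, with data normalized and fitted to a four-parameter Hill equation.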
RECQ1 inh: RECQ1 (human) helicase inhibition; RECQ1 DNA unwinding, red fluorescence kinetic read; hit rate 0.54% among 240,000; Potency, µM (doses to about 57.3 µM), inactives show top-dose activity, negative = inhibition, usual class: inhibitors; P46063; AID 2549;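 also: plate controls were vehicle for no effect and no enzyme for full effect; nearly all actives have a fitted effect of over 30% in size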
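50 nM RECQ1T1 preincubated 15 min with compound in Tris pH 8.0 buffer with MgCl2, DTT, Tween-20 and 2.5 ug/ml poly(dI-dC); started with 200 nM TAMRA/BHQ-2 forked duplex and 2 mM ATP. Unwinding read as fluorescence (525/598 nm), two reads 2 h apart.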
BLM helicase inh-1: inhibitors of human Bloom syndrome helicase BLM; hit rate 0.2% among 350,000; P54132; Potency, µM (doses to about 56.1 µM), without a hit: at the top dose activity change, negative = inhibition, actives largely listed as inhibitors; AID 2528; recombinant BLM DNA unwinding, fluorescence dequenching;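 also: plate controls were vehicle for no effect and no enzyme for full effect; nearly all actives have a fitted effect of over 35% in size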
L3MBTL1 block: blocks human L3MBTL1 | Potency, µM (series often up to 57.1 µM), inactives show top-dose activity, negative = inhibition, most hits filed as inhibitors | AlphaScreen L3MBTL1–H3K9me1 peptide binding | Q9Y468 | AID 485360 | hit rate 0.66% among 230,000; also: % is scaled to controls: 0 for no effect and ±100 for the full control effect; nearly all actives have a fitted effect of over 60% in size
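Read-out is AlphaScreen signal from streptavidin donor and nickel chelate acceptor beads (10 ug/mL final each) bridging L3MBTL1 (50 nM) and biotinylated K9-monomethylated H3(1-15) peptide (75 nM), after 30 min compound exposure at room temperature.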
APE1 inh: blocks human APE1 abasic DNA cleavage | Potency, µM (doses to about 65.8 µM), for the others: at the highest dose activity change, negative = inhibition, hits mostly inhibitors | hit rate 0.35% among 350,000 | P27695 | recombinant APE1, TAMRA/BHQ-2 abasic DNA cleavage fluorescence;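 also: plate controls were vehicle for no effect and reference inhibitor for full effect; nearly all actives have a fitted effect of over 55% in size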
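Compound pre-exposure to 0.75 nM APE1, 15 min at ambient temperature. Reaction initiated with 50 nM TAMRA/BHQ-2 THF substrate, read immediately in kinetic mode, 525 nm excitation, 598 nm emission.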
FEN1 inh-2: FEN1 inhibition, cherry-pick retest; shares compounds with FEN1 inh-1; FEN1 flap cleavage, TAMRA/BHQ2 fluorogenic DNA substrate; Potency, µM, actives largely listed as inhibitors; hit rate 79% among 880; also: nearly all actives have a fitted effect of over 60% in size
WRN helicase inh-2: confirmation of human WRN helicase inhibitors | shares compounds with WRN helicase inh-1 | WRN helicase DNA unwinding, fluorescence kinetic | Potency, µM (highest dose often 57.1 µM), without a hit: at the top dose activity, negative = inhibition, actives largely listed as inhibitors | hit rate 63% among 610; also: nearly all actives have a fitted effect of over 65% in size
TO displacement: counter-screen for WRN helicase inhibitors: DNA binding | shares compounds with WRN helicase inh-1 | thiazole orange DNA binding displacement, fluorescence | Potency, µM (top dose mostly 57.1 µM), for inactives: at the highest dose activity change, negative = inhibition, usual class: inhibitors | hit rate 10% among 610;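 also: drop in dye fluorescence marks compound binding to DNA; % is scaled to controls: 0 for no effect and ±100 for the full control effect; nearly all actives have a fitted effect of over 60% in size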
BLM helicase inh-2: BLM helicase inhibition, WRN selectivity check; shares compounds with WRN helicase inh-1; Recombinant BLM helicase DNA unwinding, red fluorescence; Potency, µM (series often up to 57.1 µM), inactives show top-dose activity change, negative = inhibition, hits mostly inhibitors; AID 720503; hit rate 60% among 610; also: nearly all actives have a fitted effect of over 60% in size
* hit, by the source's call; i = inactive; ? = inconclusive; · = no result given. Shown are actives, neighbours in structure and some others; about 1% of the full set was active somewhere. Calls follow the shape of the dose curve; as a rule, active = well fitted curve in the direction sought with a large enough effect; inconclusive = small, poorly fitted or top-dose-only effect, or another doubt; inactive = no such curve, though single readings can be large; an effect the other way counts as inactive or inconclusive. Potency is read from the fitted curve at half-maximal effect.

SMILES	WRN helicase inh-1	FEN1 inh-1	RECQ1 inh	BLM helicase inh-1	L3MBTL1 block	APE1 inh	FEN1 inh-2	WRN helicase inh-2	TO displacement	BLM helicase inh-2
O=c1cc2oc3cc(O)c(O)cc3c(-c3ccccc3[N+](=O)[O-])c-2cc1O	0.75µM*	?	·	0.71µM*	·	0.13µM*	?	0.38µM*	?	0.22µM*
COc1cccc2c1C(=O)c1c(O)c3c(c(O)c1C2=O)C[C@@](O)(C(=O)CO)C[C@@H]3OC1CC(N)C(O)C(C)O1 (stereo not given in full)	3µM*	6.3µM*	·	-24%	·	·	34*	17µM*	96%	27µM*
Cc1ccc(Nc2c(-c3ccccn3)nc3cc(C)ccn23)cc1	5%	?	16%	-1%	·	-1%	·	·	·	·
O=C(O)c1cnc2ccc(Cl)cc2n1	0%	·	·	·	·	·	·	·	·	·
CN1C(=O)S/C(=C/c2ccc(OCc3cccc(C(=O)O)c3)cc2)C1=O	-31%	10%	·	2%	-2%	-38%	·	·	·	·
O=C1ON=C(c2ccccc2)/C1=C/c1ccc(OS(=O)(=O)c2ccccc2)cc1	?	-2%	-11%	-10%	-11%	-1%	·	·	·	·
Nc1ccc(Cn2ccc3c4c(N)nc(N)nc4ccc32)cc1	16µM*	25µM*	·	·	·	·	43*	22µM*	76%	14µM*
CCOC(=O)c1ccc(Cl)c(NC(=O)c2ccc(-c3ccccc3)cc2)c1	31%	1%	-2%	-4%	-2%	-5%	·	·	·	·
C#CCOCCOCCOCCNc1nc(N2CCN(C(=O)CCCCCCCCCCNC(=O)[C@H]([C@@H](C)CC)n3cc(CCCCCN)nn3)CC2)nc(N2CCN(C(=O)CCCCCCCCCCNC(=O)[C@H]([C@@H](C)CC)n3cc(CCCCN=C(N)N)nn3)CC2)n1	·	·	·	·	-11%	?	·	·	·	·
O=C(O)c1cc(N2N=C(C(F)(F)F)/C(=C/C=C/c3ccco3)C2=O)ccc1Cl	0.84µM*	3.2µM*	17%	?	1µM*	1%	3.8*	1.4µM*	-14%	0.61µM*
Cc1c(Br)c(=O)oc2c(Br)c(O)c(O)cc12	16µM*	28µM*	i	7.9µM*	3.5µM*	3%	30*	3.8µM*	?	3.4µM*
CN1C(=CC=C2C=C(I)C(=O)C(I)=C2)C(C)(C)c2ccccc21	4.7µM*	32µM*	0.63µM*	28µM*	-16%	-1%	85*	27µM*	88%	19µM*
N#CNC(=O)c1ccc(-n2cccc2/C=C2\NC(=O)N(CC(=O)Nc3ccc(Cl)cc3)C2=O)cc1	·	·	·	·	·	·	24*	4.3µM*	?	0.96µM*
CC(C)c1nnc(NC(=O)Cc2cccs2)s1	-1%	-2%	i	5%	15%	0%	·	·	·	·
O=C(O)c1ccccc1-c1c2cc(I)c(=O)c(I)c-2oc2c(I)c(O)c(I)cc12	4.7µM*	40µM*	22µM*	28µM*	·	25µM*	38*	22µM*	i	19µM*
COc1cccc2c1C(=O)c1c(O)c3c(c(O)c1C2=O)CC(O)(C(C)=O)CC3OC1CC(N(C)C)C(O)C(C)O1 (stereo not given)	18µM*	32µM*	·	·	·	·	38*	24µM*	240%	24µM*
CC(=O)Nc1ccc2nc3c(=O)[nH]c(=O)[nH]c3nc2c1	·	28µM*	·	11µM*	·	·	38*	3.8µM*	29%	1.4µM*
CCN(CC)CCCNc1nc2cc(OC)c(OC)cc2c2nc(-c3ccccc3)nn12	35µM*	13µM*	?	16%	·	?	6.7*	17µM*	-9%	25%
CCOC(=O)N1CCN(C(C(=O)NC2CCCC2)c2cccc(OC)c2OC)CC1 (stereo not given)	5%	·	·	·	·	·	·	·	·	·
Nc1nc(Sc2ccc([N+](=O)[O-])c3nonc23)c2[nH]cnc2n1	11µM*	20µM*	·	·	·	·	43*	22µM*	43µM*	15µM*
Cn1cnc([N+](=O)[O-])c1S(=O)(=O)Oc1cccc2ccccc12	-88%	4%	·	·	·	·	·	?	-7%	?
O=C(Cc1ccc(F)cc1)NO	·	-1%	·	·	·	·	·	·	·	·
CSc1ccccc1C(=O)OCC(=O)NC1CC1	-5%	·	·	·	·	·	·	·	·	·
COc1cc2nc(NCCCN3CCN(C)CC3)n3nc(-c4ccccc4)nc3c2cc1OC	12µM*	20µM*	5%	-4%	·	10%	12*	12µM*	-29%	-5%
